# Screening data (PubChem)
# JMJD2A Tudor = qHTS Assay for Inhibitors of JMJD2A-Tudor Domain; AID 504339, 2011; Lysine-specific demethylase 4A (Homo sapiens), O75164; hit rate 4.4% among 390,000; AlphaScreen JMJD2A-Tudor / H3K4me3 peptide binding; Potency, µM (top dose mostly 114 µM), inactives show at the highest dose activity change, negative = inhibition, most hits filed as inhibitors; further: on the % scale 0 is the no-effect control and ±100 the full control effect; nearly all actives have a fitted effect of over 50% in size
# L3MBTL1 block = qHTS Assay for the Inhibitors of L3MBTL1; Lethal(3)malignant brain tumor-like protein 1 (Homo sapiens), Q9Y468; AlphaScreen L3MBTL1–H3K9me1 peptide binding; Potency, µM (doses to about 57.1 µM), for the others: top-dose activity, negative = inhibition, hits mostly inhibitors; hit rate 0.66% among 230,000; AID 485360, 2010; further: on the % scale 0 is the no-effect control and ±100 the full control effect; nearly all actives have a fitted effect of over 60% in size
#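 Read-out is AlphaScreen signal from streptavidin donor and nickel chelate acceptor beads (10 ug/mL final each) bridging L3MBTL1 (50 nM) and biotinylated K9-monomethylated H3(1-15) peptide (75 nM), after 30 min compound exposure at room temperature.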
# BAZ2B inh = qHTS Assay for Inhibitors of BAZ2B | AlphaScreen BAZ2B-H3K14Ac peptide displacement | hit rate 4.4% among 360,000 | Potency, µM (doses to about 114 µM), inactives show at the highest dose activity change, negative = inhibition, most hits filed as inhibitors; further: on the % scale 0 is the no-effect control and ±100 the full control effect; nearly all actives have a fitted effect of over 60% in size
# Target sequence (Q9UIF8 whole entry, looked up): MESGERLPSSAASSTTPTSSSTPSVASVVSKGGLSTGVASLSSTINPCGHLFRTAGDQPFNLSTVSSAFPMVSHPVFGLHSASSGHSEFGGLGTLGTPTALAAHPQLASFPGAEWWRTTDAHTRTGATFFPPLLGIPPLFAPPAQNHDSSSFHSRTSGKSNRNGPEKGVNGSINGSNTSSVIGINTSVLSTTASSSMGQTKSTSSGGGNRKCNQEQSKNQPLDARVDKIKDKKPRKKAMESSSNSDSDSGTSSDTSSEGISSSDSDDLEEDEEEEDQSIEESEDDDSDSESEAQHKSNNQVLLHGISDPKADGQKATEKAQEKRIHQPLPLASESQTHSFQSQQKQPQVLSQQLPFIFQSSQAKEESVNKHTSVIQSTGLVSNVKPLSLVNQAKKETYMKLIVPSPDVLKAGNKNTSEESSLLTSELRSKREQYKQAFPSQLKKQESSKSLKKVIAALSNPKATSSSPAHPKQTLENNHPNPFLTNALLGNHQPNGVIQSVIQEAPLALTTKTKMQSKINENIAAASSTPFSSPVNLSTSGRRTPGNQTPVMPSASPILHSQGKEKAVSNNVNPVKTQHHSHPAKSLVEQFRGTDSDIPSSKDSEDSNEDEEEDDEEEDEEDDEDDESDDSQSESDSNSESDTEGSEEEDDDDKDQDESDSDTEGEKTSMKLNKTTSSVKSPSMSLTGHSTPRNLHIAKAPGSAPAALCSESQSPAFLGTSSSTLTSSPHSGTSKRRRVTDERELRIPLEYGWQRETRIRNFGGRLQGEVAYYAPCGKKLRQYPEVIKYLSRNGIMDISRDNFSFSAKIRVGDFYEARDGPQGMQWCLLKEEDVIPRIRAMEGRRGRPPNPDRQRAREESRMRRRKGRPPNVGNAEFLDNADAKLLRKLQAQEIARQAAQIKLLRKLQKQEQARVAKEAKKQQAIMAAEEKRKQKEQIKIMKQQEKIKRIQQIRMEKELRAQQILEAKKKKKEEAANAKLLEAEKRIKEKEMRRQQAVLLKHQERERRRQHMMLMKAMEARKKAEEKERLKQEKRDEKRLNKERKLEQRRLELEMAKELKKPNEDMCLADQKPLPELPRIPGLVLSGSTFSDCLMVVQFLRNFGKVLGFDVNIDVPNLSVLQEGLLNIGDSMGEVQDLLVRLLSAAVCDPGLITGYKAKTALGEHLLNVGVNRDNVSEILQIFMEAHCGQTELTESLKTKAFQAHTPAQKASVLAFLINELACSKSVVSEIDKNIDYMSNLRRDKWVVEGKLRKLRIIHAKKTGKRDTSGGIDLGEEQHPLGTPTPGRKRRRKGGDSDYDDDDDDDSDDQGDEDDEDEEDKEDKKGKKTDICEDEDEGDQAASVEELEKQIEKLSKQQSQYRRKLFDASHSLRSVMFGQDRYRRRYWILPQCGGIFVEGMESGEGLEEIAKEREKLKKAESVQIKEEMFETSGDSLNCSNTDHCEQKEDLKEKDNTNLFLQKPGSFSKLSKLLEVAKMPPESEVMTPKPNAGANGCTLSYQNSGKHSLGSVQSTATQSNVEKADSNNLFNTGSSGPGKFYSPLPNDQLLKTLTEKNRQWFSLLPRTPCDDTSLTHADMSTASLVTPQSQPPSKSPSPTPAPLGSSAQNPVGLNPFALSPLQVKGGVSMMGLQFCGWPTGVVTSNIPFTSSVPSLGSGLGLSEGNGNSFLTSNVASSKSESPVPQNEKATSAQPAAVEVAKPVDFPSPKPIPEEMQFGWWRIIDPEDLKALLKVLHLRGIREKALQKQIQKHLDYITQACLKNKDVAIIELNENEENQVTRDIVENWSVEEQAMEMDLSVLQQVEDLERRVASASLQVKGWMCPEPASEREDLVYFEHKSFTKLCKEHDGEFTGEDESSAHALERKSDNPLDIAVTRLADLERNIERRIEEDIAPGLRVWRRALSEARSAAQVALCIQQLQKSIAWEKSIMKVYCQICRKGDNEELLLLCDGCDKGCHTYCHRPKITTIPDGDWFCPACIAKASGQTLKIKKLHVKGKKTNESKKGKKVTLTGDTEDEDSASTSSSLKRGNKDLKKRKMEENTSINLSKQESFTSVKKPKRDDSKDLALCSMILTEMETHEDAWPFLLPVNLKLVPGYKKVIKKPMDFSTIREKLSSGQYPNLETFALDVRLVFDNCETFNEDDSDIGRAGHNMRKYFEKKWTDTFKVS
#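 In this displacement format the biotinylated H3(5-23) peptide acetylated at Lys14 serves as ligand at 50 nM, with BAZ2B at 50 nM in PBS pH 7.4 containing 0.01% Tween-20. Donor and acceptor beads are 10 ug/mL final.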
# HP1b chromo inh = HTS for Inhibitors of HP1-beta Chromodomain Interactions with Methylated Histone Tails; Potency, µM (highest dose often 114 µM), for inactives: at the top dose activity change, negative = inhibition, hits mostly inhibitors; AlphaScreen HP1-beta / biotin-H3K9me3 peptide binding; hit rate 0.56% among 390,000; AID 540317, 2011; Chromobox protein homolog 1 (Homo sapiens), P83916; further: nearly all actives have a fitted effect of over 70% in size
#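 HP1-beta protein (50 nM final) preincubated 30 min at room temperature with biotinylated H3(1-18)K9me3 peptide (50 nM) in PBS pH 7.4, 0.01% Tween-20, then compound added for 30 min. AlphaScreen streptavidin donor/nickel chelate acceptor beads (10 ug/mL final), 30 min dark, luminescence read.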
# G9a inh = qHTS Assay for Inhibitors of Histone Lysine Methyltransferase G9a; Histone-lysine N-methyltransferase EHMT2 (Homo sapiens), Q96KQ7; G9a H3K9 monomethylation, AlphaScreen, 2 h; Potency, µM (series often up to 102 µM), without a hit: top-dose activity, negative = inhibition, hits mostly inhibitors; hit rate 8.8% among 350,000; further: on the % scale 0 is the no-effect control and ±100 the full control effect; nearly all actives have a fitted effect of over 75% in size
#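 Compounds were preincubated with 20 nM G9a for 15 min, after which biotinylated H3K9 peptide (500 nM) and SAM (20 uM) started a 2 h room-temperature reaction. Monomethylated product was quantified by antibody-based AlphaScreen chemiluminescence.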
# Sfp inh = qHTS Assay for Inhibitors of Bacillus subtilis Sfp phosphopantetheinyl transferase (PPTase). 4'-phosphopantetheinyl transferase ffp (Bacillus subtilis), Q9F4F7. Biochemical Sfp PPTase activity, qHTS. Potency, µM, for inactives: largest response in the series, negative = inhibition, hits mostly inhibitors. hit rate 3.5% among 310,000;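 further: the enzyme is Sfp with the accession as filed and its product quenches rhodamine fluorescence; 0% = enzyme reaction without inhibitor and -100% = no enzyme wells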
#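 Fluorescence-quenching assay with 15 nM Sfp, 5 uM rhodamine-CoA and 12.5 uM BHQ-2-labelled ybbR peptide in pH 7.6 Hepes/MgCl2 buffer. Enzyme was pre-incubated with compound for 15 min at room temperature. Rate was taken from the 30-min fluorescence change (525/598 nm).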
# An asterisk follows results filed as active; ? = inconclusive; · = no result shown; [ ] = another dose, or the depositor's remark. An excerpt weighted towards active compounds, which were near 12% of everything screened. The call rests on the fitted dose curve; in most records, active means well fitted curve in the direction sought with a large enough effect; inconclusive means small, poorly fitted or top-dose-only effect, or another doubt; inactive means no such curve, though single readings can be large; an effect the other way counts as inactive or inconclusive. Potency means the concentration at half of the fitted maximal effect.
SMILES,JMJD2A Tudor,L3MBTL1 block,BAZ2B inh,HP1b chromo inh,G9a inh,Sfp inh
CCc1cccc(-n2nnc(-c3nsc(NC(=O)c4cccs4)n3)c2C)c1,-14%,·,-6%,23%,-12%[59 µM],·
COc1ccc(-c2nc3nc(C)cc(Nc4ccc(C(C)=O)cc4)n3n2)cc1,-9%,·,-10%,26%,-30%[59 µM],·
COc1ccccc1CNC(=O)CC1N=C2c3ccccc3N=C(SCC(=O)Nc3ccc(F)cc3)N2C1=O (stereo not given),-26%,·,5%,22%,9%[59 µM],·
Cc1ccc(NC(=O)C2=CCN(S(=O)(=O)c3ccc(F)cc3)CC2)c(C)c1,-8%,4%,0%,48%,?,32%
O=C(NCc1ccccc1)NC(=O)c1ccc(Cl)cc1,4%,·,·,34%,·,·
Cc1cc(C)c(C(=O)COC(=O)c2ccc([N+](=O)[O-])o2)cc1C,-22%[11.4 µM],·,·,-19%,?,1%
S=C(NNc1ccnc2cc(Cl)ccc12)Nc1ccccc1Cl,56µM*,-15%,?,?,11µM*,?
O=[N+]([O-])/C=C/c1cc2ccccc2[nH]1,-29%,-10%,-29%,21%,18µM*,-7%
COc1ccc(-c2csc(=Nc3ccccc3)n2CCO)cc1F,40µM*,·,50µM*,?,16µM*,·
N#Cc1ccc(CN2CCCC3(CCN(S(=O)(=O)c4ccccc4)CC3)C2)cc1,·,·,·,·,-7%[12.7 µM],10%
CCC(C)Nc1nc(-c2ccc3c(c2)NC(=O)CO3)cs1 (stereo not given),?,1%,?,-1%,50µM*,?
COc1ccc(NC(=O)c2cc3c(=O)n(Cc4cccnc4)ccc3nc2C)c(OC)c1,-16%,·,-25%,59%,10%[59 µM],·
Cn1c(C(=O)Nc2ccccc2)cc2sccc21,-29%,-1%,?,5%,1.6µM*,-5%
CCc1oc2ccccc2c1C(=O)CCN1CCCCC1,-22%,-7%,8%,39%,1.4µM*,?
COc1cc2c(cc1OC)CN(C(=O)c1ccc3[nH]c(C)c(C)c3c1)CC2,?,-10%,50µM*,-27%,·,-3%
CCC(c1nnnn1Cc1ccco1)N(Cc1ccccc1OC)Cc1cc2cc(C)ccc2[nH]c1=O (stereo not given),?,0%,3%,-2%,-6%[59 µM],-24%
Cc1ccc(C)c(OC(C)C(=O)Nc2ccc(S(=O)(=O)Nc3nccs3)cc2)c1 (stereo not given),-33%,·,-28%,?,11µM*,9%
CC[C@H](C)[C@@H]1NC(=O)c2cc([N+](=O)[O-])cc(F)c2NCCCC[C@@H](C(N)=O)NC(=O)[C@H](CCCCN)NC1=O,-31%,2%,-7%,4%,?,0%
COc1ccc(S(=O)(=O)n2nc(C)c(S(=O)(=O)N3CCC(C)CC3)c2C)cc1C,-31%,·,-15%,17%[57 µM],-7%[59 µM],·
CCOC(=O)c1c(N)sc(C(=O)Nc2ccccc2)c1C,-30%,-1%,-15%,?,-2%[0.501 µM],20µM*
Fc1ccccc1N1CCN(CCCc2ccccc2)CC1,22µM*,-3%,?,?,35µM*,-16%
CCOc1ccc(C(C)=O)cc1N1C(=O)C2C3C=CC(O3)C2C1=O (stereo not given),20µM*,-3%,?,28µM*,?,7.9µM*
COc1cc(C(C#N)N2N=C(c3ccccc3)CC2c2ccccc2)ccc1O (stereo not given),-19%,12%,23%,17%,-48%[59 µM],-2%
COc1ccc2cc1Oc1ccc(cc1)C[C@H]1c3c(cc(OC)c4c3Oc3c(ccc5c3[C@H](C2)N(C)CC5)O4)CCN1C,20µM*,-5%,·,?,·,·
CC(=O)c1ccccc1OCCOCCOCCOc1ccccc1C(C)=O,-1%,8%,-14%,21%,·,30%
SMILES,JMJD2A Tudor,L3MBTL1 block,BAZ2B inh,HP1b chromo inh,G9a inh,Sfp inh
Oc1ccc(/C=N/Nc2nc(N3CCCC3)nc(N3CCCC3)n2)cc1O,?,-9%,-22%,10%,10µM*,20µM*
Cc1ccc(S(=O)(=O)c2nc(S(=O)(=O)c3ccc(C)cc3)c(NCCCOC(C)C)s2)cc1,-14%,·,-11%,29%,?,·
S=C(NCc1ccco1)NCc1ccco1,56µM*,·,·,35µM*,·,·
O=C(Nc1ccc(F)cc1)Nc1cc(S(=O)(=O)N2CCOCC2)ccc1N1CCCC1,-15%,?,?,16%,35µM*,-8%
CCCCOc1cccc(C(=O)NC(=S)Nc2cccnc2)c1,-23%,-5%,-37%,-12%,?,-3%
CCOc1ccccc1N(CC)C(=O)c1cc2c(=O)[nH]c3ccc(C)cc3c2s1,3%,·,-19%,26%,22%[59 µM],·
CCc1nnc(SCC(=O)Nc2nccs2)n1CC,-18%,·,-12%,26%,-2%,11%
Cc1cnc(N=Nc2ccccc2)[nH]1,?,·,·,11%[57 µM],·,·
COc1ccc(CCNCC(O)COc2ccc(Cl)cc2)cc1OC (stereo not given),-24%,·,-17%,21%,19%[59 µM],30%
Cc1noc(C)c1S(=O)(=O)NCCc1csc2nc(-c3ccc(Cl)cc3)nn12,-10%,·,2%,26%,-5%[59 µM],·
COc1ccc([C@@H]2CC(=O)c3c(O)cc(O[C@@H]4O[C@H](CO)[C@@H](O)[C@H](O)[C@H]4OC4O[C@@H](C)[C@H](O)[C@@H](O)[C@H]4O)cc3O2)cc1O (stereo not given in full),·,·,·,·,·,-5%
CCOC(=O)c1sc2cccc(F)c2c1S(=O)(=O)NCc1ccccc1Cl,-21%,·,-1%,86%,?,·
O=C(Nc1cccc(F)c1)c1ccc(-c2ccccc2C(F)(F)F)o1,·,17%,2%,·,45µM*,-13%
COc1ccccc1NC(=O)CN1CCN(CC(=O)Nc2ccc3c(c2)OCCO3)CC1,-21%,·,2%,34%,?,5%
CC(=O)Nc1ccccc1-c1nc2ccccc2n(CC(=O)Nc2cccc(C)c2C)c1=O,-23%,·,1%,39%,?,·
COc1ccc(NC(=O)Cn2c(=O)n(-c3cccc(C)c3)c(=O)c3c2c2cc(C)ccc2n3C)cc1Cl,-6%,·,-1%,23%,-30%[59 µM],·
O=c1c2c3c(sc2n2cnnc2n1-c1ccccc1)N(Cc1ccccc1)CCC3,?,-2%,-33%,5%,13µM*,?
Cc1cc(O)c(NC(=O)c2ccc(Br)o2)cc1C,-26%,-9%,50µM*,2%,26%[12.7 µM],-7%
COc1cc2nc3c(c([Si](C)(C)C(C)(C)C)c2cc1OC)Cn1c-3cccc1=O,·,·,·,·,·,79µM*
CN1/C(=C\C(=S)NC(=O)c2ccccc2Cl)C(C)(C)c2ccccc21,25µM*,?,11µM*,25µM*,35µM*,?
